# Experimental data as given in PubChem BioAssay.
# Calls of active or inactive are those of the source. Unless noted, no rule for the calls is given here.
# Legend:
# [1] = HepG2 liver cancer cell viability effects, profiling panel, resazurin fluorescence, 24 h, PK04 Diversity Set (AID 1172); details: higher = more signal; also: test concentration not given here
# [2] = basal S. cerevisiae growth modulation, no modifier, primary screen, OD600, strain BY4716, 24 h, basal condition (AID 1173); details: OD600, 24 h, higher = more signal, called active from +8 up or from −8 down
# [3] = MM1S myeloma cell viability, profiling panel, resazurin fluorescence, basal, 24 h, PK04 Diversity Set (AID 1174); details: higher = more signal, called active from +8 up or from −8 down;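 also: MM1S multiple myeloma cell line; test concentration not given here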
# [4] = molecular target: Dihydroorotate dehydrogenase (quinone), mitochondrial (Plasmodium falciparum (isolate 3D7)) (UniProt Q08210); test: PfDHODH enzyme inhibitors, primary screen, biochemical, C-terminal His tag, absorbance 600 nm (AID 1175); details: DCIP absorbance 600 nm, higher = more signal, called active from +8 up or from −8 down;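 also: recombinant parasite enzyme with a five histidine tag at its C terminus; test concentration not given here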
# Chain of Dihydroorotate dehydrogenase (quinone), mitochondrial (Plasmodium falciparum (isolate 3D7)) (Q08210 whole entry, looked up): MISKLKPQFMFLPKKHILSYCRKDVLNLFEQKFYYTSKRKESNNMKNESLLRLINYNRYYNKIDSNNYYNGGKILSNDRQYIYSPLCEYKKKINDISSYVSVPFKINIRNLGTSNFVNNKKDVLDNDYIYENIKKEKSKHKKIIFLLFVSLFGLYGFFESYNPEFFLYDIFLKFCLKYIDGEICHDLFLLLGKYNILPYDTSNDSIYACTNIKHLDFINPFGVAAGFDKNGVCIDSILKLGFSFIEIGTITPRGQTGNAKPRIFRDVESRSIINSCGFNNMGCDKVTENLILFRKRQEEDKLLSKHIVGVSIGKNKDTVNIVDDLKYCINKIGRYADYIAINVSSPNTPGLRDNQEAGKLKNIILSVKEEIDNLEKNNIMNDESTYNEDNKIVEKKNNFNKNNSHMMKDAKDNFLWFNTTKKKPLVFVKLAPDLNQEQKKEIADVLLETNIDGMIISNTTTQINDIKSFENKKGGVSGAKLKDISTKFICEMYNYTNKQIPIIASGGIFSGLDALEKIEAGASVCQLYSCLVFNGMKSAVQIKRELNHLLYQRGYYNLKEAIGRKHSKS
# [5] = P. aeruginosa biofilm formation inhibitors, primary screen, strain PAO1, LB-PBS medium, absorbance 600 nm (AID 1176); also: test concentration not given here; details: P. aeruginosa PAO1 growth/biofilm, A600, 12 h; higher = more signal
# [6] = S. cerevisiae RM11-1a growth modifiers, primary screen, strain RM11-1a, OD600, basal, 24 h (AID 1177); details: OD600, 24 h, higher = more signal, called active from +8 up or from −8 down;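 also: cultures grown under basal conditions with no added stressor; test concentration not given here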
# [7] = E. coli acrAB mutant growth effects, primary screen, E. coli filamentation inducers, strain DRC39, OD650, 24 h (AID 1178); details: higher = more signal, called active from +8 up or from −8 down;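 also: growth measured as culture turbidity by optical density at 650 nm; test concentration not given here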
# [8] = E. coli acrAB mutant growth effects, primary screen, E. coli filamentation inducers, strain DRC39, OD650, 48 h (AID 1179);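 also: screen aims at cell division blockers that make cells filament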; details: E. coli DRC39 delta-acrAB growth, higher = more signal, called active from +8 up or from −8 down
# [9] = RPMI8226 myeloma cell viability, profiling panel, resazurin fluorescence, basal, 24 h, PK04 Diversity Set (AID 1180); details: higher = more signal;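 also: RPMI8826 multiple myeloma cell line at 5000 cells per well; test concentration not given here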
# [10] = molecular target: E3 ubiquitin-protein ligase XIAP (Homo sapiens) (UniProt P98170); test: XIAP binders, primary screen, biophysical, small-molecule microarray, fluorescence 635 nm (AID 1181); details: small-molecule microarray binding, higher = more signal;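 also: score merges 667 nm emission and signal to noise over triplicate slides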
# Chain of E3 ubiquitin-protein ligase XIAP (Homo sapiens) (P98170 whole entry, looked up): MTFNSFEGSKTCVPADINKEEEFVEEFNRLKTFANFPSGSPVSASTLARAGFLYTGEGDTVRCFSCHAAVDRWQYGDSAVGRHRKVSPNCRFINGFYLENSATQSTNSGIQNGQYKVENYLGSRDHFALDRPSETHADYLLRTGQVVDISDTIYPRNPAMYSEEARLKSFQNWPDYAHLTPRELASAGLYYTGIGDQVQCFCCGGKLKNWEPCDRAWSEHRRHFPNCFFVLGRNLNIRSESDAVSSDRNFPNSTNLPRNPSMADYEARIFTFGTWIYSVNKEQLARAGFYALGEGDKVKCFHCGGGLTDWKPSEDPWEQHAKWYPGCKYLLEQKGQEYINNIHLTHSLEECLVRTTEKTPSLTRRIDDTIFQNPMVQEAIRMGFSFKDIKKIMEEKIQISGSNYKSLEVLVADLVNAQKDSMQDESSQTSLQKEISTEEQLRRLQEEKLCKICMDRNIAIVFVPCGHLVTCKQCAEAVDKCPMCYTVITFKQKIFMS
Compound,z-score [1],z-score [2],z-score [3],composite z-score [4],z-score [5],z-score [6],z-score [7],z-score [8],z-score [9],composite z-score [10]
O=C1[C@H]2[C@H]3[C@H](O)[C@H](O)CC(=NOC[C@@H](O)COCc4ccco4)[C@H]3CC[C@H]2C(=O)N1c1cccc(Oc2ccccc2)c1,0.957,0.22 (inactive),-0.654 (inactive),-0.365 (inactive),0.741 (inactive),-0.183 (inactive),0.916 (inactive),1.33 (inactive),-0.192,-0.295
C=C(/C(=C/C[C@H](OC(=O)c1ccncc1)c1ccc(OCCO)cc1)c1cnc2ccccc2c1)C(C)C,0.145,-0.753 (inactive),-0.777 (inactive),-2.73 (inactive),0.85 (inactive),0.0942 (inactive),-1.05 (inactive),-1.02 (inactive),0.0076,0.13
O=C1C[C@@H](O)[C@@H](O)[C@@H]2[C@@H]3C(=O)N(c4cccc(Oc5ccccc5)c4)C(=O)[C@@H]3CC[C@@H]12,-0.165,-0.208 (inactive),0.207 (inactive),-0.453 (inactive),-0.708 (inactive),-0.25 (inactive),-0.65 (inactive),-0.644 (inactive),-0.0298,-0.102
CO[C@@H]1COC(=O)CC=C[C@@H](C)[C@H](OC)COC(=O)[C@H](COCc2ccccc2)NC(=O)CC=C[C@H]1C,0.628,-1.13 (inactive),-0.0928 (inactive),-0.0234 (inactive),-0.225 (inactive),-0.47 (inactive),0.406 (inactive),-0.723 (inactive),1.35,0.17
CN(C)CCCNC(=O)[C@@H]1c2ccccc2C(=O)N(Cc2cc(F)cc(C(F)(F)F)c2)[C@H]1c1ccc(CO)cc1,0.0356,-0.473 (inactive),-0.62 (inactive),0.0999 (inactive),0.348 (inactive),0.0333 (inactive),-0.0392 (inactive),-0.578 (inactive),-0.359,-0.0172
C=C(/C(=C/C[C@@H](OC(=O)c1ccncc1)c1ccc(OCCO)cc1)c1cnc2ccccc2c1)C(C)C,0.384,-18.5 (active),-0.684 (inactive),-10.5 (active),-0.235 (inactive),-22.1 (active),0.872 (inactive),0.432 (inactive),0.206,-0.0373
CC(CCC(=O)OC[C@H]1O[C@H](C#Cc2ccccc2)C=C[C@@H]1Oc1ccc(C)cc1)=NOC[C@@H](O)[C@H]1O[C@@H]2OC(C)(C)O[C@@H]2[C@H]1O,-0.279,0.197 (inactive),0.134 (inactive),-2.15 (inactive),-0.324 (inactive),0.71 (inactive),0.844 (inactive),1.1 (inactive),0.0234,-0.325
CC(=O)OC[C@H]1O[C@@H](ON=C(C)CCN2CCc3nc(-c4ccccc4)c(-c4ccccc4)cc3C2)[C@H](OC(C)=O)[C@@H](OC(C)=O)[C@@H]1OC(C)=O,-0.182,-0.909 (inactive),-0.653 (inactive),-0.24 (inactive),0.0039 (inactive),-0.127 (inactive),-1.11 (inactive),-2.14 (inactive),-0.323,0.0819
COC(=O)[C@H](C)NC(=O)CCC1CC(OC(=O)NCCc2ccc(F)cc2)CC2(CCCC(COC(=O)NCC(c3ccccc3)c3ccccc3)O2)O1 (stereo not given in full),0.725,0.718 (inactive),0.476 (inactive),-0.216 (inactive),0.0251 (inactive),1.31 (inactive),1.06 (inactive),0.706 (inactive),0.809,-0.323
CC(CCN1CCc2nc(-c3ccccc3)c(-c3ccccc3)cc2C1)=NO[C@@H](C)c1cn([C@H](CO)Cc2ccccc2)nn1,-1.41,-3.25 (inactive),-0.996 (inactive),-1.81 (inactive),-0.23 (inactive),-2.23 (inactive),-0.249 (inactive),-0.147 (inactive),-0.914,-0.376
C#CCCCON=C1C[C@@H](O)[C@@H](O)[C@@H]2[C@@H]3C(=O)N(CCC(=O)OCC)C(=O)[C@@H]3CC[C@@H]12,-0.0517,-0.395 (inactive),-1.01 (inactive),0.175 (inactive),-0.0485 (inactive),-0.538 (inactive),0.122 (inactive),0.529 (inactive),-0.739,-0.212
CO[C@H]1COC(=O)[C@H](C)NC(=O)[C@@H](C)COC(=O)CC=C[C@@H]1C,-0.279,-0.518 (inactive),0.0346 (inactive),-0.0114 (inactive),-0.443 (inactive),-0.477 (inactive),0.327 (inactive),1.3 (inactive),0.0991,0.0593
CCCCC(=C=CC[C@H](O)c1ccccc1OCCO)C[C@H](O)COCc1ccccc1,-0.325,-1.18 (inactive),-0.505 (inactive),-2.89 (inactive),0.637 (inactive),-0.0076 (inactive),0.156 (inactive),0.0347 (inactive),-0.276,-0.0062
COc1cccc([C@H]2Oc3ccc(OC)cc3C(=NO[C@H](C)c3cn([C@@H]4COC[C@H]4O)nn3)[C@@H]2O)c1,-0.859,-0.117 (inactive),0.0029 (inactive),-2.1 (inactive),-0.409 (inactive),-0.761 (inactive),-0.537 (inactive),-2.22 (inactive),-0.238,0.0264
CC(CCN1CCc2nc(-c3ccccc3)c(-c3ccccc3)cc2C1)=NOC[C@@H](C)[C@H](OCc1ccccc1)C(C)C,-1.12,-2.01 (inactive),0.504 (inactive),0.928 (inactive),-0.315 (inactive),0.0117 (inactive),-1.23 (inactive),-0.936 (inactive),0.64,-0.04
CC(CCC(=O)OC[C@H]1O[C@H](C#Cc2ccccc2)C=C[C@@H]1Oc1ccc(C)cc1)=NOC[C@@H](O)COCc1ccco1,-0.501,0.384 (inactive),-1.39 (inactive),-1.24 (inactive),0.277 (inactive),-0.0703 (inactive),0.564 (inactive),0.895 (inactive),0.131,-0.0454
CCOC(=O)C1=CC[C@H]2C(=O)N(CC)C(=O)[C@@H]12,0.507,1.31 (inactive),0.293 (inactive),0.467 (inactive),0.0236 (inactive),1.38 (inactive),-0.0583 (inactive),-0.196 (inactive),0.667,-0.311
COCCOC(=O)N1C(=O)[C@@]2(c3cc(C#CC4(O)CCCCCC4)ccc31)[C@H](c1ccc(OCCO)cc1)N1[C@H](c3ccccc3)[C@H](c3ccccc3)OC(=O)[C@H]1[C@@H]2C(=O)NC[C@H](O)c1ccccc1,-0.259,0.685 (inactive),-0.596 (inactive),1.74 (inactive),1.91 (inactive),2.62 (inactive),0.393 (inactive),0.0869 (inactive),0.406,-0.16
CCN1C(=O)[C@H]2[C@H]3[C@H](O)[C@H](O)CC(=NOC[C@@H](C)[C@H](OCc4ccccc4)C(C)C)[C@@H]3CC[C@H]2C1=O,-0.725,-4.63 (inactive),-0.959 (inactive),-0.613 (inactive),0.0525 (inactive),-0.134 (inactive),1.03 (inactive),0.992 (inactive),-0.989,-0.0599
O=C1O[C@@H](c2ccccc2)[C@@H](c2ccccc2)N2[C@@H](c3ccc(O)cc3)[C@]3(C(=O)Nc4ccccc43)[C@@H](C(=O)O)[C@H]12,-0.253,-0.922 (inactive),-0.14 (inactive),-1.42 (inactive),0.697 (inactive),-0.472 (inactive),-0.0134 (inactive),-0.831 (inactive),0.393,0.125
NC(=O)NCC#Cc1ccc2c(c1)[C@]1(C(=O)N2)[C@H](c2ccc(O)cc2)N2[C@H](c3ccccc3)[C@H](c3ccccc3)OC(=O)[C@H]2[C@@H]1C(=O)N1CCCCCCC1,0.855,1.16 (inactive),0.949 (inactive),-0.127 (inactive),1.1 (inactive),1.96 (inactive),1.04 (inactive),-0.817 (inactive),1.36,-0.0925
CCOC(=O)[C@H](Cc1ccccc1)NC(=O)CCC1CC(OC(=O)NCc2ccc3c(c2)OCO3)CC2(CCCC(COC(=O)NCc3ccccc3)O2)O1 (stereo not given in full),0.966,-0.0513 (inactive),0.637 (inactive),0.208 (inactive),0.0858 (inactive),0.864 (inactive),0.703 (inactive),1.22 (inactive),0.676,-0.0089
COC(=O)C1(C)C=C2C(=C(c3ccccc3)C(=O)C2C)CN1 (stereo not given),-1.44,0.558 (inactive),-1.71 (inactive),-0.784 (inactive),1.38 (inactive),0.376 (inactive),-0.632 (inactive),-0.348 (inactive),-2.05,0.359
O=C1[C@H]2[C@H]3[C@H](O)[C@H](O)CC(=NOC[C@@H](O)COCc4ccco4)[C@H]3CC[C@H]2C(=O)N1Cc1ccc2c(c1)OCO2,0.102,0.684 (inactive),-0.293 (inactive),-0.566 (inactive),-0.85 (inactive),0.0885 (inactive),0.786 (inactive),1.11 (inactive),0.263,0.0049
COc1ccc(O[C@H]2C=C[C@@H](c3ccccc3)O[C@@H]2COC(=O)CCC(C)=NO[C@@H](C)c2cc(-c3c(C)cc(C)cc3C)no2)cc1,0.716,1.04 (inactive),0.622 (inactive),0.188 (inactive),-0.421 (inactive),0.108 (inactive),0.291 (inactive),-0.893 (inactive),1.14,-0.151
